Measured values reported in PubChem BioAssay (NCATS).
A number with no mark means an inactive call. Unless noted, calls come from the whole dose curve. Records with an inconclusive call do not appear.

assay: Validation screen for inhibitors of Lassa infection (AID 463096); conditions: Lassa virus infection, cell-based; series mostly up to 46.1 µM; activity change, negative = inhibition: at the top concentration; note: % is set by controls: 0 for no effect and ±100 for the full control effect

Compound	activity change, negative = inhibition
Nc1ncnc2c1nc(Br)n2C1O[C@H]2COP(=O)(O)O[C@@H]2C1O (stereo not given in full)	-12.4%
NC(=S)c1ccc[n+]([C@@H]2O[C@@H](COP(=O)([O-])OP(=O)(O)OC[C@H]3O[C@@H](n4cnc5c(N)ncnc54)[C@H](OP(=O)(O)O)[C@H]3O)C(O)C2O)c1 (stereo not given in full)	7.85%
CSc1nc(N)c2ncn([C@@H]3O[C@H](COP(=O)(O)OP(=O)(O)OP(=O)(O)O)[C@H](O)[C@H]3O)c2n1	-5.1%
OC[C@H]1O[C@@H](n2cnc3c(N[C@H]4CC5CCC4C5)ncnc32)[C@H](O)[C@@H]1O (stereo not given in full)	8.36%
[N-]=[N+]=Nc1ccc(C(=O)CSC[C@H](NC(=O)CC[C@H](N)C(=O)O)C(=O)NCC(=O)O)cc1	-15.9%
CNC(=O)[C@H]1O[C@@H](n2cnc3c(NCc4cccc(I)c4)ncnc32)[C@H](O)[C@H]1O	-12.9%
O=C(O)CC[C@H](NC(=O)c1ccccc1C(=O)O)C(=O)O	3.14%
N#CC(Cc1ccc(O)c(O)c1)C(=O)N1CCc2ccccc21 (stereo not given)	-21%
CCCCCCCCCCCCC/C=C/[C@@H](O)[C@@H](N)CO	1.93%
COc1ccc2c(c1OC)C(=O)OC2C1c2c(cc3c(c2OC)OCO3)CCN1C (stereo not given)	-21.4%
NC(CCC(=O)NCS(=O)(=O)O)C(=O)O (stereo not given)	12.1%
CC(N)=NCCCC(N)C(=O)O (stereo not given)	20.5%
C/C=C1\C(=O)CC2C3CCC4=CC(=O)CC[C@]4(C)C3CC[C@]12C (stereo not given in full)	-34.6%
CN1C2CC(OC(=O)C(CO)c3ccccc3)CC1C1OC12 (stereo not given)	17%
Nc1nc(Nc2ccccc2)nc2c1ncn2[C@@H]1O[C@H](CO)[C@H](O)[C@H]1O	0.0139%
O=c1[nH]c(=O)n([C@H]2C[C@H](O)[C@@H](CO)O2)cc1/C=C/Br	6.89%
Nc1ccn([C@@H]2O[C@H](CO)[C@@H](O)[C@@H]2O)c(=O)n1	-16.4%
COc1cc2c(cc1OC)C(c1ccccc1)CN(C)CC2 (stereo not given)	7.81%
CN=C(N)NCCCC(N)C(=O)O (stereo not given)	-11.1%
CC(=O)SC1CC2=CC(=O)CC[C@]2(C)C2CC[C@@]3(C)[C@@H](CC[C@@]34CCC(=O)O4)C12 (stereo not given in full)	8.69%
C[C@]12CCC(=O)C=C1CC[C@@H]1C2[C@@H](O)C[C@@]2(C)[C@H]1CC[C@]2(O)C(=O)CO (stereo not given in full)	2.56%
CNC(=O)[C@H]1O[C@@H](n2cnc3c(N)ncnc32)[C@H](O)[C@H]1O	-14%
CN1CCc2c(cc(O)c(O)c2Cl)C(c2cccc(Cl)c2)C1 (stereo not given)	-0.316%
CC(=O)[C@@]1(O)CC[C@H]2C3CCC4=CC(=O)CC[C@]4(C)C3CC[C@@]21C (stereo not given in full)	-7.86%
CC#C[C@]1(O)CC[C@H]2C3CCC4=CC(=O)CCC4=C3[C@@H](c3ccc(N(C)C)cc3)C[C@@]21C (stereo not given in full)	-33.2%
COc1c2c(nc3ccccc13)OC(C(C)(O)CO)C2 (stereo not given)	25.5%
COc1cc(=O)n(C)c2c(OCC(O)C(C)(C)O)cccc12 (stereo not given)	19%

assay: Inducers of the Endoplasmic Reticulum Stress Response (ERSR) in human glioma: Validation (AID 504836; active = well fitted curve in the direction sought with a large enough effect; note: 0% is about no effect); conditions: human glioma cells, ER stress response reporter; series mostly up to 38.3 µM; activation: at the top concentration
Procedure, shortened: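 Stably transfected U87-MG human glioma cells carrying a GRP78-based luminescent sensor were seeded at 1000 cells/well, pin-dosed with compounds and incubated 16 h. Luciferase reagent was then added, and end-point luminescence was read after 10 min at room temperature.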

Compound	activation
C1CCC(N=C(NC23CC4CC(CC(C4)C2)C3)N2CCOCC2)CC1	0.37%
O=C1C(SCCO)=C(SCCO)C(=O)c2ccccc21	-11.8%
[N-]=[N+]=Nc1ccc(C(=O)CSC[C@H](NC(=O)CC[C@H](N)C(=O)O)C(=O)NCC(=O)O)cc1	0.912%
